PubChem BioAssay AID2314 (National Center for Advancing Translational Sciences (NCATS), 2010)
Screen size: about 300,000 compounds; about 37,000 (12%) were called active. The sample as a whole holds a higher share of actives than the screen did. Values without a mark were called inactive. Cut-off read from the data, not from the text of the source: active = max response mostly above about 13% (no sharp cut-off); inactive = mostly below about 14%.

Test: Cycloheximide Counterscreen for Small Molecule Inhibitors of Shiga Toxin; note: read at 38.3 µM for the half of the compounds with a filed dose; 0% is about no effect
Settings: cell reporter, cycloheximide protein synthesis inhibition counterscreen; active compounds read high

Structure (SMILES) | max response
COc1ccc(S(=O)(=O)N2CCN(C)CC2)c(C)c1 | -3.62%
Cc1nnc(SCC(=O)N/N=C/c2cn(-c3ccccc3)nc2-c2ccc(F)cc2)n1-c1ccccc1 | 10.2%
CSc1ccc(CCNC(=O)CS(=O)(=O)Cc2nc(-c3ccccc3F)oc2C)cc1 | -3.5%
Cc1nn(C)c(C)c1Sc1ccccc1N | 1.39%
CCOc1ccc(C(O)Cc2nc3ccccc3n2C)cc1 (stereo not given) | 22.1% (active)
N#CCC(=O)NC1CCC(CC2CCC(NC(=O)CC#N)CC2)CC1 (stereo not given) | -6.39%
CCOC(=O)C1=C(CCc2ccccc2)NC(=O)NC1c1ccc2ccccc2c1 (stereo not given) | -1.16%
COC(=O)C1=C(C)N(c2ccc(C)cc2)/C(=C/c2ccc(O)cc2)C1=O | -3.37%
O=C(Nc1ccccc1)c1ccccc1NC(=O)C(F)(F)F | 11.2%
Cc1cc(NS(=O)(=O)c2ccc(NC(=O)C(C)Oc3cccc(C)c3C)cc2)nc(C)n1 (stereo not given) | -0.471%
O=C(Nc1ccc(N2CCOCC2)c(Cl)c1)c1ccc(S(=O)(=O)N2CCOCC2)cc1 | 5.48%
Cc1ccc(O)c(NC(=O)c2cc(-c3ccco3)on2)c1 | 17.2% (active)
Cc1nn2c(=O)cc(COC(=O)c3ccc(NC(=O)C(C)(C)C)cc3)nc2s1 | -6.18%
COc1ccc(NC(=O)Cn2ncn3c(cc4ccccc43)c2=O)c(OC)c1OC | 12.5%
Cc1ccc2c(c1)C1CN(C)CCC1N2C(=S)Nc1ccc(Cl)cc1Cl (stereo not given) | -1.23%
Cc1cc(C(=O)N/N=C/c2ccc(N3CCOCC3)cc2)c(C)o1 | 26.5% (active)
CCOc1ccc(CN2CCC(n3nccc3NC(=O)C3CC3)CC2)cc1CO | -1.74%
COc1ccc(C(=O)Nc2ccc(F)cc2F)cc1 | 28.7%
Cc1cc(O)c(C(=O)/C=C/c2c(F)c(F)c(F)c(F)c2F)c(=O)o1 | 35.8% (active)
CCCCN1C(=O)/C(=C(/C#N)C(N)=O)c2ccccc21 | -9.26%
O=C(Nc1cccc(NC(=O)c2cccc(F)c2)c1)c1ccccc1 | 9.34%
CN(C)S(=O)(=O)c1ccc(C(=O)NCCN=C2NS(=O)(=O)c3ccccc32)cc1 | -3.08%
COc1cc(NC(=O)NCC2CCN(Cc3ccc(C)cc3)CC2)cc(OC)c1OC | -2.97%

Structure (SMILES) | max response
COc1cc2c(cc1OC)C(C(=O)Nc1cc(C)c(OC)c(C)c1)CC(=O)N2 (stereo not given) | -2.52%
CC(=O)c1ccc2c(ccc3ccccc32)c1 | 67.2% (active)
COc1ccc(-n2nc(C(=O)NCC(=O)N3CCC(C(N)=O)CC3)c3ccccc3c2=O)cc1OC | -3.96%
Cc1sc2nc(CSCC(=O)Nc3c(Cl)cccc3Cl)[nH]c(=O)c2c1C | 13.5%
CCn1c(=O)n(CC)c2cc(N3CCCC3)c(NC(=O)c3ccccc3Br)cc21 | -1.85%
COc1cccc(/C=C2/SC(=S)N(CC(=O)NC3C=CS(=O)(=O)C3)C2=O)c1 (stereo not given) | 8.26%
COc1ccc(S(=O)(=O)N(CC(=O)N/N=C/c2ccccc2C(=O)O)c2ccccc2OC)cc1 | 1.7%
CCOc1ccc(-c2ccc(SCC(=O)N3CCOCC3)nn2)cc1 | 23.3%
O=C(C1CCCN(S(=O)(=O)c2ccccc2)C1)N1CCN(c2ccc(F)cc2)CC1 (stereo not given) | 8%
Cc1ccc(CNC(=O)C(=O)c2cn(CC(=O)N3CCOCC3)c3ccccc23)cc1 | 17.6% (active)
O=C(COC(=O)c1n[nH]c2ccccc12)NCc1ccccc1 | 7.3%
CCC(C)NCC(=O)Nc1ccc([N+](=O)[O-])cc1C(=O)Nc1ccccc1F (stereo not given) | 9.91%
Cc1ccc(-c2nc(CSCC(=O)NC3CCN(Cc4ccccc4)CC3)c(C)o2)cc1 | -6.12%
CN(C)c1ccc(C(CC(=O)O)C(=O)O)cc1 (stereo not given) | 38.6% (active)
O=C(NCCN1CCOCC1)c1c(F)c(F)c(F)c(F)c1F | -3.15%
FC(F)(F)c1cnc(Oc2ccccc2-c2nnc(-c3ccc(Cl)cc3)o2)c(Cl)c1 | 13.8% (active)
COc1cc(OC)cc(C(=O)N[C@H](C(=O)Nc2nc3ccccc3[nH]2)C(C)C)c1 | 0.422%
Clc1ccc(-c2ncc3ccccn23)c(Cl)c1 | -0.544%
Cc1ccc(NS(=O)(=O)c2c(C)[nH]c(=O)[nH]c2=O)cc1C | -1.76%
CCn1cc(C(=O)NCC(=O)NC(C)(C)CO)c(=O)c2cc3c(cc21)OCO3 | 1.3%
CC(=O)Nc1sc2c(c1C(c1cccc(F)c1)N1CCN(CCO)CC1)CCCC2 (stereo not given) | -2.8%
COCCOC(=O)C1=C(C)NC(=O)NC1c1cc2c(cc1Br)OCO2 (stereo not given) | -5.73%
